PubChem BioAssay (NCATS)
Records with an inconclusive call do not appear. Entries that show only a call come without a potency. Values without a mark were called inactive. Calls of active or inactive are those of the source. Calls come from the whole dose curve; as a rule, active = well fitted inhibition curve with a large enough effect; inconclusive = small, poorly fitted or top-dose-only effect; inactive = flat fitted curve, though single readings scatter.

Columns and labels:
[1] = qHTS profiling for inhibitors of Plasmodium falciparum proliferation (AID 504749); for all read-outs here: nearly all actives have a fitted effect of over 60% in size; conditions: P. falciparum in erythrocytes, SYBR Green DNA, 72 h; for activity, negative = inhibition: at 28.7 µM (top of the series)
Summary of the method: (§1)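 Three-day growth assay of blood-stage parasites in erythrocytes (0.3% parasitemia, 2.5% hematocrit) at 37 C, 5% CO2, quantified by SYBR Green DNA staining after overnight detergent lysis.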

3D7 = assay: as above; conditions: P. falciparum in erythrocytes, SYBR Green DNA, 72 h; series mostly up to 28.7 µM
Summary of the method: as §1

7G8 = assay: as above; conditions: P. falciparum in erythrocytes, SYBR Green DNA, 72 h; series mostly up to 28.7 µM
Summary of the method: as §1

AA1029 = assay: as above; conditions: P. falciparum in erythrocytes, SYBR Green DNA, 72 h; series mostly up to 28.7 µM
Summary of the method: as §1

AS120 = assay: as above; conditions: P. falciparum in erythrocytes, SYBR Green DNA, 72 h; series mostly up to 28.7 µM
Summary of the method: as §1

ATS189 = assay: as above; conditions: P. falciparum in erythrocytes, SYBR Green DNA, 72 h; series mostly up to 28.7 µM
Summary of the method: as §1

ATS95 = assay: as above; conditions: P. falciparum in erythrocytes, SYBR Green DNA, 72 h; series mostly up to 28.7 µM
Summary of the method: as §1

C2A = assay: as above; conditions: P. falciparum in erythrocytes, SYBR Green DNA, 72 h; series mostly up to 28.7 µM
Summary of the method: as §1

CP185 = assay: as above; conditions: P. falciparum in erythrocytes, SYBR Green DNA, 72 h; series mostly up to 28.7 µM
Summary of the method: as §1

CP191 = assay: as above; conditions: P. falciparum in erythrocytes, SYBR Green DNA, 72 h; series mostly up to 28.7 µM
Summary of the method: as §1

CP192 = assay: as above; conditions: P. falciparum in erythrocytes, SYBR Green DNA, 72 h; series mostly up to 28.7 µM
Summary of the method: as §1

CP194 = assay: as above; conditions: P. falciparum in erythrocytes, SYBR Green DNA, 72 h; series mostly up to 28.7 µM
Summary of the method: as §1
Potency is the fitted concentration of half-maximal effect.

SMILES | activity, negative = inhibition ([1]; parasite line A) | activity, negative = inhibition ([1]; parasite line B) | Potency (3D7) | Potency (7G8) | Potency (AA1029) | Potency (AS120) | Potency (ATS189) | Potency (ATS95) | Potency (C2A) | Potency (CP185) | Potency (CP191) | Potency (CP192) | Potency (CP194) | Potency ([1]; parasite line A) | Potency ([1]; parasite line B)
CNC(=O)OCc1cccc(COC(=O)NC)n1 | 3.63% | 1.01% | inactive | inactive | inactive | inactive | inactive | inactive | inactive | inactive | inactive | inactive | inactive | – | –
CCCCCCCCCCCCCC(=O)OCC(COP(=O)([O-])OCC[N+](C)(C)C)OC(=O)CCCCCCCCCCCCC (stereo not given) | 4.09% | -2.15% | inactive | inactive | inactive | inactive | inactive | inactive | inactive | inactive | inactive | inactive | inactive | – | –
OCC(O)CO | 7.74% | 7.55% | inactive | inactive | inactive | inactive | inactive | inactive | inactive | inactive | inactive | inactive | inactive | – | –
CN1c2c(nc(N)[nH]c2=O)NCC1CNc1ccc(C(=O)NC(CCC(=O)O)C(=O)O)cc1 (stereo not given) | 2.92% | -8.81% | inactive | inactive | inactive | inactive | inactive | inactive | inactive | inactive | inactive | inactive | inactive | – | –
O=C(O)c1cc(N=Nc2ccc(O)c(C(=O)O)c2)ccc1O | 9.5% | 11.5% | inactive | inactive | inactive | inactive | inactive | inactive | inactive | inactive | inactive | inactive | inactive | – | –
CCOC(=S)SSC(=S)OCC | 12.6% | -0.533% | inactive | inactive | inactive | inactive | inactive | inactive | inactive | inactive | inactive | inactive | inactive | – | –
CC12CCC(C1)C(C)(C)C2=O (stereo not given) | 8.34% | 10.9% | inactive | inactive | inactive | inactive | inactive | inactive | inactive | inactive | inactive | inactive | inactive | – | –
CC1CCCCN1CCCOC(=O)c1ccccc1 (stereo not given) | 3.84% | 9.27% | inactive | inactive | inactive | inactive | inactive | inactive | inactive | inactive | inactive | inactive | inactive | – | –
CCCCCCCCCCCC(=O)N(CCO)CCO | -3.5% | 9.6% | inactive | inactive | inactive | inactive | inactive | inactive | inactive | inactive | inactive | inactive | inactive | – | –
NC(=O)[C@H]1O[C@@H](O)[C@H](O)[C@@H](O)[C@@H]1O | 12.1% | 13.4% | inactive | inactive | inactive | inactive | inactive | inactive | inactive | inactive | inactive | inactive | inactive | – | –
CCCCCCCCCCCCOCCCN | -4.13% | 8.54% | inactive | inactive | inactive | inactive | inactive | inactive | inactive | inactive | inactive | inactive | inactive | – | –
O=C1CCC(=O)N1CO | -2.35% | 7.84% | inactive | inactive | inactive | inactive | inactive | inactive | inactive | inactive | inactive | inactive | inactive | – | –
Cc1ncc[nH]1 | 1.23% | 14.4% | inactive | inactive | inactive | inactive | inactive | inactive | inactive | inactive | inactive | inactive | inactive | – | –
CCCCC[C@H](O)/C=C/[C@H]1[C@H](O)CC(=O)[C@@H]1C/C=C\CCCC(=O)O | 7.21% | 0.0897% | inactive | inactive | inactive | inactive | inactive | inactive | inactive | inactive | inactive | inactive | inactive | – | –
[O]=[Bi][O][Bi]=[O] | 0.672% | 4.28% | inactive | inactive | inactive | inactive | inactive | inactive | inactive | inactive | inactive | inactive | inactive | – | –
CCOC(C)OCC | -1.66% | -9.74% | inactive | inactive | inactive | inactive | inactive | inactive | inactive | inactive | inactive | inactive | inactive | – | –
ClC(Cl)Cl | 5.74% | 10.9% | inactive | inactive | inactive | inactive | inactive | inactive | inactive | inactive | inactive | inactive | inactive | – | –
C=C1C(CCl)(CCl)C2(Cl)C(Cl)C(Cl)C1(Cl)C2(Cl)Cl (stereo not given) | – | – | 1.78 µM (active) | 0.282 µM (active) | 3.16 µM (active) | 2 µM (active) | 3.16 µM (active) | 3.16 µM (active) | 3.16 µM (active) | 3.16 µM (active) | 3.16 µM (active) | 5.36 µM (active) | 6.75 µM (active) | 2.51 µM (active) | 1.26 µM (active)

SMILES | activity, negative = inhibition ([1]; parasite line A) | activity, negative = inhibition ([1]; parasite line B) | Potency (3D7) | Potency (7G8) | Potency (AA1029) | Potency (AS120) | Potency (ATS189) | Potency (ATS95) | Potency (C2A) | Potency (CP185) | Potency (CP191) | Potency (CP192) | Potency (CP194) | Potency ([1]; parasite line A) | Potency ([1]; parasite line B)
Cc1ccc(C(C)(C)c2ccc(C)cc2)cc1 | 2.11% | -1.44% | inactive | inactive | inactive | inactive | inactive | inactive | inactive | inactive | inactive | inactive | inactive | – | –
OB(O)O | 8.7% | 9.31% | inactive | inactive | inactive | inactive | inactive | inactive | inactive | inactive | inactive | inactive | inactive | – | –
C[C@H](N)C(=O)N[C@@H](C)P(=O)(O)O | 12.4% | 10.4% | inactive | inactive | inactive | inactive | inactive | inactive | inactive | inactive | inactive | inactive | inactive | – | –
Cc1ncc(COP(=O)(O)O)c(CN)c1O | -3.16% | 3.16% | inactive | inactive | inactive | inactive | inactive | inactive | inactive | inactive | inactive | inactive | inactive | – | –
Nc1nccs1 | 12.4% | 11.4% | inactive | inactive | inactive | inactive | inactive | inactive | inactive | inactive | inactive | inactive | inactive | – | –
CC1=CC(=C(c2ccc(N)cc2)c2ccc(N)cc2)C=CC1=N | – | – | 0.891 µM (active) | 5.01 µM (active) | 2.24 µM (active) | 2.24 µM (active) | 2.82 µM (active) | 2.82 µM (active) | 0.631 µM (active) | 3.98 µM (active) | 1.78 µM (active) | 4.26 µM (active) | 3.79 µM (active) | 1.41 µM (active) | 1.26 µM (active)
CN(CCO)CC(O)Cn1cnc2c1c(=O)n(C)c(=O)n2C (stereo not given) (tested in a mixture with another compound) | 12.7% | 12.8% | inactive | inactive | inactive | inactive | inactive | inactive | inactive | inactive | inactive | inactive | inactive | – | –
CC(C)(CO)[C@@H](O)C(=O)NCCC(=O)NCCSSCCNC(=O)CCNC(=O)[C@H](O)C(C)(C)CO | -1% | -2.45% | inactive | inactive | inactive | inactive | inactive | inactive | inactive | inactive | inactive | inactive | inactive | – | –
CC(/C=C/C=C(\C)C(=O)O[C@@H]1O[C@H](CO[C@@H]2O[C@H](CO)[C@@H](O)[C@H](O)[C@H]2O)[C@@H](O)[C@H](O)[C@H]1O)=C\C=C\C=C(C)\C=C\C=C(/C)C(=O)O[C@@H]1O[C@H](CO[C@@H]2O[C@H](CO)[C@@H](O)[C@H](O)[C@H]2O)[C@@H](O)[C@H](O)[C@H]1O | 7.84% | -1.1% | inactive | inactive | inactive | inactive | inactive | inactive | inactive | inactive | inactive | inactive | inactive | – | –
CC(C)[C@H](N)C(=O)OCC(CO)OCn1cnc2c(=O)[nH]c(N)nc21 (stereo not given in full) | 14.7% | 6.07% | inactive | inactive | inactive | inactive | inactive | inactive | inactive | inactive | inactive | inactive | inactive | – | –
CC(C)(Oc1ccc(C2CCCc3ccccc32)cc1)C(=O)O (stereo not given) | 0.13% | 7.8% | inactive | inactive | inactive | inactive | inactive | inactive | inactive | inactive | inactive | inactive | inactive | – | –
CC(C)NCC(O)COc1ccccc1-n1cccc1 (stereo not given) | 18.2% | -1.41% | inactive | 7.08 µM (active) | inactive | inactive | inactive | inactive | inactive | inactive | inactive | inactive | inactive | – | –
C=C(C)C1CC=C(C)CC1 (stereo not given) | 7.1% | 5.88% | inactive | inactive | inactive | inactive | inactive | inactive | inactive | inactive | inactive | inactive | inactive | – | –
CC/C(=C(/CC)c1ccc(OP(=O)(O)O)cc1)c1ccc(OP(=O)(O)O)cc1 | 13.6% | -2.71% | inactive | inactive | inactive | inactive | inactive | inactive | inactive | inactive | inactive | inactive | inactive | – | –
C[C@]12CC[C@@H]3c4ccc(OC(=O)c5ccccc5)cc4CC[C@H]3[C@@H]1CC[C@@H]2O | -13.9% | 5.42% | 6.31 µM (active) | 11.2 µM (active) | inactive | inactive | inactive | inactive | inactive | inactive | inactive | inactive | inactive | – | –
O=[n+]1ccn([O-])c2ccccc21 | 14.9% | 3.55% | inactive | inactive | inactive | inactive | inactive | inactive | inactive | inactive | inactive | inactive | inactive | – | –
Cc1cccc(Nc2ncccc2C(=O)O)c1C | 2.92% | 1.25% | inactive | inactive | inactive | inactive | inactive | inactive | inactive | inactive | inactive | inactive | inactive | – | –
